Source: PubChem BioAssay (NCI)
Compounds without any hit were thinned out: in the full panel of roughly 83,000, 20% have a hit.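 Assay: single dose, 48 h. Readout: percent growth (0 = no net growth; negative = cell death). Active: <10.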 A number with no mark means an inactive call. Activity calls are given as the source filed them.

test system: HL-60(TB) leukemia; experiment: NCI-60 one-dose screen, 48 h (100 = growth as untreated, 0 = no growth, -100 = all killed); settings: 10 µM unless noted

| Compound | growth |
| --- | --- |
| COc1ccc(C(=S)N2CCN(c3cccc(Cl)c3)CC2)cc1 | 130% |
| CNC(=O)c1c(NC(=O)c2ccc(C(C)(C)C)cc2)sc2c(CN(C)C)c(O)ccc12 | -33% (active) |
| CCC(C)(C)C(=O)O[C@H]1C[C@@H](C)C=C2C=C[C@H](C)[C@H](CC[C@@H]3CC=CC(=O)O3)[C@H]21 | 5.76% (active) |
| CC(=O)O[C@]1(C)CC[C@H]2[C@H](CNCCc3ccc(Cl)cc3)C(=O)O[C@@H]2C2=C(C)C(=O)C[C@H]21 | 89.2% |
| C[C@@H](Oc1cc(-c2cnn(C3CCNCC3)c2)cnc1N)c1c(Cl)ccc(F)c1Cl | -59.4% (active) |
| Clc1nc(-c2cccnc2)nc2sc3c(c12)CCCCCC3 | 102% |
| O=C(c1ccccc1)C(CCc1ccccn1)CCc1ccccn1 | 107% |
| COC(=O)C(C(C[N+](=O)[O-])c1ccccc1)=P(c1ccccc1)(c1ccccc1)c1ccccc1 (centres undefined) | 80.5% |
| O=C1Nc2c(ccc(Cl)c2Cl)/C1=C/c1ccc([N+](=O)[O-])cc1 | 74.1% |
| Cc1cccc(NCS(=O)(=O)O)c1 | 103% |
| COc1ccc(C2[C@@H](Cl)C(=O)N2c2cc(OC)c(OC)c(OC)c2)cc1Cl (some centres undefined) | -30.3% (active) |
| COc1ccc2c3c(c4ccccc4cc13)C(=O)N(CCN(C)CCN)C2=O | -58.1% (active) |
| CCOC(=O)c1c(-c2cc(OC)c(OC)c(OC)c2)csc1N | 96.3% |
| Cc1cc(NC(=O)c2cccc(C(F)(F)F)c2)ccc1-n1ccc2c(NC(=O)c3ccccc3)nccc21 | 106% |
| Cc1ccc(Nc2ccc(O)c3c2C(=O)c2c(O)ccc(Nc4ccc(C)cc4)c2C3=O)cc1 | 108% |
| O=C(Nc1ccc(NC(=O)c2cc(=O)[nH]c3ccccc23)cc1)Nc1cccc(C(F)(F)F)c1 | 99.8% |
| O=Cc1ccc(Cl)c(Cl)c1 | 106% |
| COC(=O)[C@]12CC[C@@H](C(=O)/C=C/c3cccnc3)[C@@H]1[C@H]1CC[C@@H]3[C@@]4(C)C/C(=C/c5cccnc5)C(=O)C(C)(C)[C@@H]4CC[C@@]3(C)[C@]1(C)CC2 | -30.2% (active) |
| Cc1cccc(-c2nc(N(C)c3ccc4ncsc4c3)c3ccccc3n2)n1 | 50.4% |
| C=C(C)[C@@H]1CC[C@]2(C(N)=O)CC[C@]3(C)[C@H](CC[C@@H]4[C@@]5(C)C/C(=C/c6cccnc6)[C@H](O)C(C)(C)[C@@H]5CC[C@]43C)[C@@H]12 | 0.0883% [100 µM] (active) |
| CCCCCCNc1nc(N2CCOCC2)c2[nH]c(NCCCCCC)nc2n1 | -54.8% (active) |
| ClCCOCCn1cnc2c(Cl)nc(Cl)nc21 | 40.9% |
| CCCCCCCCn1ccc2cc(NC(=O)Cn3cc(CN4CCC(C)CC4)nn3)ccc21 | -22.4% (active) |
| O=C(NCCCNC(=O)OCc1ccc2c(Br)cc(Br)c(O)c2n1)OCc1ccc2c(Br)cc(Br)c(O)c2n1 | -25.4% (active) |
| CCN(CC)CCCC(C)Nc1cnc(C(=O)Nc2cc(C)cc3cccnc23)cn1 (centres undefined) | 76.8% |
| O=c1[nH]cnc2c1C(c1ccc(Br)cc1)c1sc3c(F)cccc3c1O2 (centres undefined) | 99.4% |
| Cc1ccc(/C=C2/C(=O)Nc3cc(Cl)c(-c4csc(N)n4)cc32)cc1 | 22.2% |
| O=S(=O)(Oc1ccc(-c2ccc3sccc3c2)cc1)c1ccccc1 | 99.6% |
| Cn1c(=O)c2[nH]c(NN)nc2n(C)c1=O | 91.6% |
